CFTR F508del cor = CFTR F508del correction in bronchial cells. activity (quench increase), % at 7.58 µM. CFBE cells, YFP halide quenching; stimulated with forskolin plus potentiator P3; % fluorescence drop versus neutral controls. 0.36% of 350,000 active;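 active = mean added fluorescence quench of at least 8% versus neutral control, with both replicates also reaching 8%; inconclusive = only one of the mean or replicate conditions met; inactive = mean below 8% and not both replicates reaching 8%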;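 note: cells transiently co-express mutant CFTR-F508del with the halide-sensitive YFP; corrector assay measuring rescue of mutant channel to the surface after 24 h compound exposure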
EWS-Fli block = EWS/Fli transcriptional activity inhibition; A673 NR0B1-luciferase reporter, viability-normalised; inhibition, % at 12.6 µM; 0.67% of 350,000 active; AID 651661;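 active = mean inhibition of at least 50% after viability correction, with every replicate also passing that limit; inconclusive = mean reaches 50% but only one of two replicates passes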;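 note: firefly luciferase signal divided by Alamar Blue viability fluorescence both relative to DMSO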
GSIS activator = primary screen for activators of insulin secretion dependent on glucose, INS-1E cells, GLuc reporter luminescence | INS-1E GLuc reporter insulin secretion, 2-3 h | activation, % at 16.6 µM | 0.61% of 370,000 active;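 active = lowest replicate activation of at least 40%, so every replicate reaches that level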
PAX8 reporter = lowers PAX8-driven luciferase in RMG-I cells; RMG-I TPO-luciferase reporter, SteadyGlo, 24 h; inhibition, % at 12.6 µM; 1.2% of 360,000 active; AID 652154;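 active = mean replicate inhibition at least 60% with every replicate also reaching 60%; inconclusive = only one of the two criteria is met; inactive = mean below 60% and not all replicates reaching 60%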;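 note: luciferase light reporting Pax8 driven TPO promoter activity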
Env fusion inh = inhibitors of HIV Env-mediated cell fusion. HeLa-JRFL Env/CEM21 cell fusion, luciferase. inhibition, % at 12.3 µM. 1.1% of 360,000 active. AID 651610;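 active = mean replicate inhibition score of at least 50 and every replicate individually at or above 50; inconclusive = only one of the two criteria met; inactive = mean below 50 and not all replicates reaching 50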
PGC1a acetyl inh = PGC1a acetylation modulation, inhibitor mode; U2OS PGC1a acetylation, AlphaScreen anti-acetyl-lysine; with virally co-expressed GCN5 acetyltransferase; inhibition, % at 15.6 µM; AID 651687; 0.17% of 350,000 active;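 active = every replicate shows inhibition of at least 40%; inconclusive = mean inhibition at least 40% but some replicate below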
Of the large screens only hits and unclear results are named; the others gave an inactive call. A selection: hits, their analogues and other compounds. The true share with any hit is near 2.7%.

C[C@@H]1CCCCO[C@@H](CN(C)S(=O)(=O)c2cn(C)cn2)[C@H](C)CN([C@H](C)CO)C(=O)c2cc(NS(=O)(=O)c3ccc(F)cc3)ccc2O1	none (no result: PGC1a acetyl inh)
COc1ccc(S(=O)(=O)Nc2ccc3c(c2)C(=O)N([C@@H](C)CO)C[C@@H](C)[C@H](CN(C)Cc2ccc(Oc4ccccc4)cc2)O3)cc1	CFTR F508del cor 10
CCCc1ccc(C(=O)O/N=C(\N)c2ccccn2)cc1	EWS-Fli block 88, PAX8 reporter 106
COc1ccc(-c2csc(N(CC3CCCO3)C(=O)c3ccc(C)cc3)n2)cc1 (stereo not given)	Env fusion inh 49 (no result: CFTR F508del cor, EWS-Fli block, GSIS activator)
CN(Cc1ccccc1)S(=O)(=O)c1ccc(S(=O)(=O)N(Cc2ccc(F)cc2)C2CCCC2)cc1	Env fusion inh 57.9, PGC1a acetyl inh inconclusive (no result: CFTR F508del cor, EWS-Fli block, PAX8 reporter)
C[C@H](O)C#Cc1cnc2c(c1)C(=O)N([C@H](C)CO)C[C@@H](C)[C@H](CN(C)Cc1ccc(-c3ccccc3)cc1)O2	none
CC(=O)Nc1nc(C)nc(-c2ccccc2OC(C)=O)n1	GSIS activator 44.8 (no result: PAX8 reporter, Env fusion inh)
Cc1ccc(C(C(=O)NC2CCCCC2)N(C(=O)c2csnn2)C2CCCC2)o1 (stereo not given)	Env fusion inh 71 (no result: CFTR F508del cor, EWS-Fli block, PAX8 reporter)
Cc1ccc(-n2ncc3c(=O)n(CC(=O)Nc4cccc(Cl)c4)cnc32)cc1C	GSIS activator 257.3 (no result: CFTR F508del cor, EWS-Fli block, PAX8 reporter, Env fusion inh)
Cc1noc(C)c1S(=O)(=O)Nc1ccc2c(c1)C(=O)N([C@H](C)CO)C[C@@H](C)[C@H](CN(C)Cc1ccc3c(c1)OCO3)OCCCC[C@@H](C)O2	none
CCc1nc(C)cn1S(=O)(=O)c1ccc2c(c1)OCCO2	CFTR F508del cor 8.9 (no result: Env fusion inh)
CN1C(=O)c2cc(NC(=O)c3cccc(Cl)c3)ccc2OC[C@H]2O[C@@H](CC(=O)NC3CCCCC3)CC[C@@H]21	none (no result: PAX8 reporter, Env fusion inh)
CN1C[C@H]2[C@@H](c3ccccc31)[C@@H](CO)N2C(=O)C1CC1	none (no result: Env fusion inh)
CCC[C@@H](CN[C@@H](CNC)C(C)C)NCCCCc1ccccc1	none (no result: PGC1a acetyl inh)
CC1(Cc2cc(Cl)ccc2C(F)(F)F)C(=O)Nc2ccc(S(=O)(=O)NC3CCCCC3)cc21 (stereo not given)	none (no result: GSIS activator)
CC(C)Cn1c(N)c(C(=O)CSc2ccc3c(c2)OCCO3)c(=O)n(C)c1=O	Env fusion inh 98.1 (no result: CFTR F508del cor, EWS-Fli block, GSIS activator, PAX8 reporter)
COC(=O)[C@]1(CCS(=O)(=O)c2ccccc2)N=C(c2ccc(OCCCO)cc2)O[C@@H]1c1ccccc1CN=[N+]=[N-]	PAX8 reporter 95 (no result: GSIS activator)
Cn1c(=N)n(CC(=O)c2ccc(Br)s2)c2ccccc21	none (no result: CFTR F508del cor, EWS-Fli block, GSIS activator, PAX8 reporter, Env fusion inh)
COCCNC(=O)C1CCCN(C(=O)c2sccc2C)CC1 (stereo not given)	none (no result: GSIS activator)
COc1ccc([N+](=O)[O-])c(S(=O)(=O)c2ccccc2)n1	PAX8 reporter 103 (no result: GSIS activator)
C[C@@H]1CCCCO[C@@H](CN(C)Cc2ccncc2)[C@H](C)CN([C@@H](C)CO)C(=O)c2cc(NC(=O)Nc3ccc(C(F)(F)F)cc3)ccc2O1	PAX8 reporter 93
Cc1ccc(NC(=O)C2CCN(c3ncnc4sc(C)c(C)c34)CC2)cc1S(=O)(=O)N(C)C	Env fusion inh inconclusive
Cc1ccccc1OCC(O)CNC1CCC(NCC(O)COc2ccccc2C)CC1 (stereo not given)	EWS-Fli block 69, PAX8 reporter 114
CC(=O)c1ccccc1-c1csc2ncnc(Sc3nnnn3C)c12	PAX8 reporter 86
CCCCC(=O)NC(c1ccccc1Cl)c1ccc2cccnc2c1O (stereo not given)	PAX8 reporter 85.3
C[C@H]1CN([C@@H](C)CO)C(=O)c2cc(-c3ccc(F)cc3)cnc2O[C@H]1CN(C)Cc1cncnc1	none (no result: PAX8 reporter)
COC(=O)[C@]12C[C@H](CC(=O)N3CCOCC3)C(=O)N(CCC3=CCCCC3)C1=C[C@H](C(C)(C)C)O[C@@H]2C	Env fusion inh inconclusive (no result: GSIS activator, PGC1a acetyl inh)
COc1ccc(NC(=O)N[C@@H]2CC[C@H](CCNC(=O)Nc3cc(F)ccc3F)O[C@H]2CO)cc1	none (no result: EWS-Fli block, PAX8 reporter, Env fusion inh)
COc1ccc(CC(=O)OCC(=O)N2CCCc3ccccc32)cc1OC	GSIS activator 110.8
CC1(C(=O)NCc2ccccc2)Cc2c(-c3ccccc3)ccnc2O1 (stereo not given)	EWS-Fli block 59 (no result: PGC1a acetyl inh)
COc1ccc(NC(=O)CSc2ccc(NC(C)=O)cc2)cc1S(=O)(=O)N1CCOCC1	none
CC(=O)N(C)C[C@@H]1Oc2cc(C#Cc3ccccn3)ccc2S(=O)(=O)N([C@H](C)CO)C[C@H]1C	none (no result: PAX8 reporter)
CCN=C1S/C(=C\c2cn(CC(=O)NCc3ccco3)c3ccccc23)C(=O)N1CC	PAX8 reporter 78
CC(C)Oc1ccc(C(=O)CCN2CCOCC2)cc1	GSIS activator 51 (no result: PGC1a acetyl inh)
C[C@@H](NC(=O)c1nc[nH]c1C(=O)N[C@@H](Cc1ccccc1)C(=O)OC(C)(C)C)c1ccccc1	PAX8 reporter 95 (no result: PGC1a acetyl inh)
Cc1ccc(-c2ccc([C@H]3[C@H](CO)N4CCCCN(C(=O)c5ccc(F)cc5)C[C@@H]34)cc2)cc1	none (no result: Env fusion inh)
CC1=Nc2cc(C(=O)NCC3CCCO3)ccc2Sc2ccc(C)cc21 (stereo not given)	CFTR F508del cor 10 (no result: PGC1a acetyl inh)
CN(C)S(=O)(=O)c1ccc(NC(=S)NC(=O)C2CCC2)cc1	none (no result: EWS-Fli block, PGC1a acetyl inh)
O=C1c2cccc(OCc3ccc(F)cc3)c2CCN1Cc1ccccc1	Env fusion inh 77 (no result: CFTR F508del cor, EWS-Fli block)
CO[C@H]1CN(C)C(=O)c2ccc(NC(=O)Nc3ccccc3)cc2OC[C@@H](C)NC[C@H]1C	none (no result: PAX8 reporter, Env fusion inh)
CCCCCOC(=O)c1[nH]c2c(c1C)C(=O)CC(c1ccco1)C2 (stereo not given)	none (no result: CFTR F508del cor, EWS-Fli block, GSIS activator, PAX8 reporter, Env fusion inh)
C[C@H]1CN([C@@H](C)CO)S(=O)(=O)c2ccc(C#Cc3cccc(F)c3)cc2O[C@H]1CN(C)C(=O)NC1CCCCC1	CFTR F508del cor 12
Cc1cccc(C(=O)Oc2ccccc2C2C[C@]3(C)CC(=O)NC3N2C(=O)c2cccc(C)c2)c1 (stereo not given in full)	Env fusion inh 47.9 (no result: CFTR F508del cor, EWS-Fli block, GSIS activator)
COC(=O)CN1C(C)=Nc2ccc(C)cc2C1c1ccccc1 (stereo not given)	none (no result: PGC1a acetyl inh)
CN(C)c1ncnc2sc(-c3ccccc3)cc12	GSIS activator 40 (no result: PGC1a acetyl inh)
NC(=O)c1c(NC(=O)C(=O)N2CCOCC2)sc2c1CCCC2	none
Cc1ccc(C(=O)N2CCN(c3ccc(NC(=O)c4ccc5c(c4)OCCO5)cc3)CC2)cc1	Env fusion inh 64.8
CC(C)NC(=O)N(C)C[C@H]1Oc2c(NC(=O)NC3CCCCC3)cccc2C(=O)N([C@H](C)CO)C[C@H]1C	none (no result: PAX8 reporter)
CC(C)NC(=O)Nc1ccc2c(c1)CC(=O)N(C)C[C@@H](C)[C@H](CN(C)C(=O)OC(C)(C)C)O2	none (no result: CFTR F508del cor, EWS-Fli block, PAX8 reporter, Env fusion inh, PGC1a acetyl inh)
O=C(Nc1ccc2cn[nH]c2c1)c1c(Cl)cccc1Cl	none (no result: CFTR F508del cor)
COc1ccc(CNCc2ccco2)cc1OCc1ccccc1	none (no result: CFTR F508del cor, EWS-Fli block, GSIS activator, PAX8 reporter, Env fusion inh)
C=CCNC(=S)N/N=C/c1ccc(-c2cc(Cl)ccc2Cl)o1	GSIS activator 123.6 (no result: CFTR F508del cor, EWS-Fli block, PAX8 reporter, Env fusion inh, PGC1a acetyl inh)
O=C1O[C@@H](Cc2ccccc2)[C@H]2[C@@H]3C=CCCC=C3CN2C12CCCC2	none (no result: GSIS activator)
C[C@H](CO)N1C[C@H](C)[C@@H](CN(C)Cc2ccccc2)OCCCC[C@H](C)Oc2ccc(NC(=O)Nc3cccc4ccccc34)cc2C1=O	none
